This passage reports growth results from PubChem BioAssay (NCI).

About 83,000 compounds went through this panel and 20% of them were active in at least one assay; those are over-represented in the sample as a whole.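 The endpoint reported here, percent growth, reads 100 for growth as untreated, 0 for no net growth and -100 for all cells dead.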 Values without a mark were called inactive. Activity calls are given as the source filed them. Rule for the calls: active = growth percent below 10; inactive = the rest.

Some test systems named below: NCI-H23 lung; NCI-H226 lung; NCI-H322M lung; HOP-62 NSCLC; NCI-H460 lung; HOP-92 NSCLC; NCI-H522 lung; A549/ATCC NSCLC; 786-0 renal; COLO 205 colon.
Common to all, as to assay: NCI-60 one-dose screen, 48 h (100 = growth as untreated, 0 = no growth, -100 = all killed)
What all share (details): 10 µM unless noted

In the case of `C/C1=C/C(=O)O[C@@H]2C[C@@H](CC[C@H](C)/C=C\C=C\CC1)O[C@@](O)([C@@H]1CSC(=O)N1CO)C2`, the growth was 13.9% in the assay on NCI-H23 lung; 46.1% with NCI-H226 lung; 41.7% in the assay on NCI-H322M lung; -25.7% (active) in the assay on HOP-62 NSCLC; 26.9% with NCI-H460 lung; -82.5% (active) with HOP-92 NSCLC. Further, the growth in the assay on NCI-H522 lung is -52.3% (active); with A549/ATCC NSCLC it was 20.3%; in the assay on 786-0 renal it was 6.79% (active); with COLO 205 colon it was -55.5% (active).
Take `CNC(=O)Oc1ccc(N(C)C)cc1C(C)C`: the growth in the assay on NCI-H23 lung is 103%; in the assay with NCI-H226 lung, 92.6%; with NCI-H322M lung, 91.1%; with HOP-62 NSCLC, 99.5%; in the assay on NCI-H460 lung, 107%; in the assay on HOP-92 NSCLC, 100%. The growth was 92.2% in the assay with NCI-H522 lung, 94.9% with A549/ATCC NSCLC, 102% in the assay on 786-0 renal and 115% with COLO 205 colon.
In the case of `O=C1C2C(C(=O)[N]1[Hg][c]1cccs1)C1(Cl)C(Cl)=C(Cl)C2(Cl)C1(Cl)Cl` (stereo not given), the growth was -1.96% (active) in the assay on NCI-H23 lung; 97.1% in the assay on NCI-H226 lung; 78.3% in the assay with NCI-H322M lung; 10.5% in the assay on HOP-62 NSCLC; 52.7% with NCI-H460 lung; -51.4% (active) with HOP-92 NSCLC. The growth in the assay on NCI-H522 lung was -89.8% (active); in the assay with A549/ATCC NSCLC, 80.4%; with 786-0 renal it was -90.2% (active); with COLO 205 colon, -71.4% (active).
In the case of `C=CC1=C[C@@H]2[C@@H]3O[C@]4(CC[C@H](O4)[C@@H](C)C[C@@H](O)C3=O)C[C@H](O)C3=NCC[C@@]32CC1`, the growth is -34.6% (active) in the assay on NCI-H23 lung; -29.2% (active) with NCI-H226 lung; -23.4% (active) in the assay on NCI-H322M lung; -20.3% (active) with HOP-62 NSCLC; -28.9% (active) in the assay with NCI-H460 lung; -22.3% (active) in the assay on HOP-92 NSCLC. Besides, the growth in the assay with NCI-H522 lung was -33.5% (active); in the assay on A549/ATCC NSCLC, -3.33% (active); in the assay on 786-0 renal it was -28.3% (active); with COLO 205 colon it was -25.6% (active).
As to `C[N+]12CN3CN(CN(C3)C1)C2`, the growth is 94.3% with NCI-H23 lung; 103% with NCI-H226 lung; 110% with NCI-H322M lung; 88% in the assay on HOP-62 NSCLC; 107% with NCI-H460 lung; 71% in the assay with HOP-92 NSCLC. Besides, the growth in the assay on NCI-H522 lung was 94.5%; in the assay on A549/ATCC NSCLC it was 98.8%; in the assay with 786-0 renal, 104%; with COLO 205 colon, 99.4%.
`CC(=O)O[C@H]1CC[C@]2(C)[C@H]3CC[C@]4(C)[C@@H](OC(C)=O)CC[C@H]4[C@@H]3[C@@H](C)[C@]2(O)C1`: the growth in the assay on NCI-H23 lung was 111%; in the assay on NCI-H226 lung it was 104%; with NCI-H322M lung it was 106%; in the assay with HOP-62 NSCLC, 105%; with NCI-H460 lung, 116%; with HOP-92 NSCLC, 108%. Also, the growth with NCI-H522 lung is 94.8%; in the assay with A549/ATCC NSCLC, 114%; with 786-0 renal it was 103%; in the assay with COLO 205 colon, 104%.
Consider `Brc1ccc2c(c1)c(-c1nc(-c3c[nH]c4ncccc34)cs1)cn2CCN1CCOCC1`, for which the growth is 71.8% with NCI-H23 lung; 60.2% in the assay with NCI-H226 lung; 72.1% in the assay with NCI-H322M lung; 60.4% in the assay on HOP-62 NSCLC; 63.2% in the assay on NCI-H460 lung; 52.2% in the assay on HOP-92 NSCLC. For the same molecule, the growth with NCI-H522 lung was 76.1%; with A549/ATCC NSCLC, 61.7%; in the assay on 786-0 renal, 67.5%; in the assay on COLO 205 colon, 64.3%.
In the case of `CCOC(=O)[C@@H](C)C[C@H](Cc1ccccc1)NC(=O)c1nc([C@@H](C[C@H](C(C)C)N(C)C(=O)[C@@H](NC(=O)[C@H]2CCCCN2C)C(C)C)OC(C)=O)sc1CCOCc1ccccc1`, the growth in the assay on NCI-H23 lung was 14.7%; with NCI-H226 lung, -80.6% (active); with NCI-H322M lung it was 11.9%; in the assay with HOP-62 NSCLC, -42.7% (active); with NCI-H460 lung, -54.8% (active); in the assay with HOP-92 NSCLC it was -16.5% (active). In addition, the growth with NCI-H522 lung was -49.2% (active); in the assay with A549/ATCC NSCLC, -31.1% (active); in the assay with 786-0 renal, -38.6% (active); with COLO 205 colon, -70.9% (active).
Turning to `C=CC12CCN(CC1)C(C(O)c1ccnc3ccc(OC)cc13)C2` (stereo not given), the growth in the assay with NCI-H23 lung is 100%; in the assay with NCI-H226 lung, 89.3%; with NCI-H322M lung it was 93.2%; with HOP-62 NSCLC, 97.5%; in the assay with NCI-H460 lung, 89%; in the assay with HOP-92 NSCLC it was 75.2%. Further, the growth in the assay with NCI-H522 lung is 89%; in the assay with A549/ATCC NSCLC it was 76.1%; with 786-0 renal, 79%; in the assay on COLO 205 colon, -91.5% (active).
As for `Cc1cc(N(CCCl)CCCl)ccc1/C=N\NC(=O)c1ccncc1`, the growth with NCI-H23 lung was 87.8%; in the assay on NCI-H226 lung, -7.98% (active); with NCI-H322M lung, 113%; with HOP-62 NSCLC it was 79.4%; in the assay with NCI-H460 lung it was 25.9%; with HOP-92 NSCLC it was 97%. Further, the growth in the assay on NCI-H522 lung is 101%; in the assay on A549/ATCC NSCLC, 78.4%; with 786-0 renal, 82.5%; in the assay with COLO 205 colon, 98%.
As for `CN1C(=O)C(=Cc2cn(CCCCCCn3c4ccccc4c(=O)c4ccccc43)c3ccccc23)C(=O)N(C)C1=O`, the growth in the assay on NCI-H23 lung was 79.9%; in the assay on NCI-H226 lung it was -20.8% (active); in the assay on NCI-H322M lung it was 99.4%; with HOP-62 NSCLC it was 89.1%; in the assay on NCI-H460 lung it was 85.1%; in the assay on HOP-92 NSCLC, 97.5%. For the same molecule, the growth with NCI-H522 lung is 94.9%; in the assay with A549/ATCC NSCLC it was 103%; in the assay with 786-0 renal, 97.4%; with COLO 205 colon it was 102%.
For `O=C(O)c1ccc([S-])cc1.[Au+].c1ccc(CN2[CH-]N(Cc3ccccc3)C(c3ccccc3)=C2c2ccccc2)cc1`, the growth is -64.8% (active) in the assay with NCI-H23 lung; 3.42% (active) in the assay with NCI-H226 lung; 7.67% (active) in the assay with NCI-H322M lung; -28% (active) in the assay with HOP-62 NSCLC; -29% (active) in the assay with NCI-H460 lung; -45% (active) in the assay on HOP-92 NSCLC. Further, the growth is -44.9% (active) with NCI-H522 lung, 3.5% (active) in the assay with A549/ATCC NSCLC, -70.3% (active) in the assay with 786-0 renal and -66.5% (active) in the assay on COLO 205 colon.
